In PubChem BioAssay (EPA / NIEHS):
Records with an inconclusive call do not appear. Activity calls are given as the source filed them. How the source made its calls, unless noted: active means hit-call score of the fitted dose curve at least 0.9, where 1 is the maximum; inactive means score below 0.9.

Assays:
[1] = read-out: Monokine induced gamma interferon (MIG), CXCL9 (gene 4283); assay: BSK_3C_MIG: BioMAP Diversity Plus: 3C Assay for Monokine induced gamma interferon (MIG) Biomarker Activity (AID 2283021); conditions: primary human endothelial cells (HUVEC); actives raise or lower the signal;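 on AC50: MIG protein level measured by immunoassay in the treated endothelial cultures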
In short: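 HUVEC primary endothelial cultures dosed with chemical; MIG quantified by ELISA at 24 h. Data fitted bidirectionally against DMSO control, with parallel SRB total-protein staining for cytotoxicity.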

[2] = biological target: human Vitamin D Receptor (VDR), VDR (gene 7421) (UniProt P11473); assay: ATG_VDR_TRANS: Attagene TRANS-FACTORIAL HepG2 Assay for human Vitamin D Receptor (VDR) (AID 2283022; active means hit-call score of the fitted dose curve at least 0.9, where 1 is the maximum)
In short: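 Multiplexed TRANS reporter in HepG2; 24 h treatment; reporter mRNA by RT-PCR plus capillary electrophoresis; upregulation scored relative to DMSO.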

[3] = BSK_3C_SRB: Viability Assessment in the BioMAP Diversity Plus: 3C Assay (AID 2283023); conditions: primary human endothelial cells (HUVEC);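 further: cells read 24 h after compound dosing; fitted both ways against DMSO so a hit may be signal rise or drop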
In short: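 Overt cytotoxicity is gauged in parallel confluent HUVEC cultures by SRB total-protein staining at the time of biomarker measurement, 24 h after dosing. Gain or loss of signal is fitted versus DMSO.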

[4] = read-out: Matrix Metallopeptidase 1 (MMP1), MMP1 (gene 4312); assay: BSK_BE3C_MMP1: BioMAP Diversity Plus: BE3C Assay for Matrix Metallopeptidase 1 (MMP1) Biomarker Activity (AID 2283024); conditions: primary human bronchial epithelial cells; actives raise or lower the signal
In short: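 Human primary bronchial epithelial cells (BE3C system) dosed for 24 h; MMP-1 quantified by ELISA. Bidirectional fit against DMSO; cytotoxicity tracked in parallel cultures by SRB total-protein staining.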

[5] = BSK_3C_Vis: BioMAP Diversity Plus: 3C Assay for Morphology Visualization (AID 2283025); conditions: primary human endothelial cells (HUVEC);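 further: fitted both ways so gain or loss versus DMSO counts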;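 on AC50: light microscopy image of cell morphology used as background control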
In short: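 Human umbilical vein endothelial cell morphology was inspected by light microscopy 24 h after chemical dosing; scored bidirectionally relative to DMSO.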

[6] = read-out: Pselectin, SELP (gene 6403); assay: BSK_4H_Pselectin: BioMAP Diversity Plus: 4H Assay for Pselectin Biomarker Activity (AID 2283026); conditions: primary human endothelial cells (HUVEC); actives raise or lower the signal
In short: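 Primary human umbilical vein endothelial cells were treated 24 h, and cell-surface P-selectin was then quantified by ELISA. Bidirectional fit versus DMSO; cytotoxicity checked in parallel cultures by SRB total-protein staining.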

[7] = BSK_4H_SRB: Viability Assessment in the BioMAP Diversity Plus: 4H Assay (AID 2283027); conditions: primary human endothelial cells (HUVEC);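 further: cells exposed to compound for 24 h before staining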;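 on AC50: curves fitted both ways versus DMSO so AC50 may be loss or gain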
In short: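 Absorbance at 560 nm of SRB-stained total protein served as the viability read-out in confluent primary human umbilical vein endothelium 24 h after chemical treatment. Curves were fitted bidirectionally against DMSO as negative control.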

[8] = BSK_BE3C_SRB: Viability Assessment in the BioMAP Diversity Plus: BE3C Assay (AID 2283028); conditions: primary human bronchial epithelial cells;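 on AC50: fitted both ways so AC50 may mark signal gain or loss versus DMSO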
In short: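 SRB total-protein staining (0.1%, after TCA fixation) of chemically dosed human bronchial epithelial primary cells at 24 h; DMSO serves as the negative control for bidirectional curve fitting.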

[9] = read-out: Thrombomodulin, THBD (gene 7056); assay: BSK_3C_Thrombomodulin: BioMAP Diversity Plus: 3C Assay for Thrombomodulin Biomarker Activity (AID 2283029); conditions: primary human endothelial cells (HUVEC); actives raise or lower the signal
In short: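 Human umbilical vein endothelial cells were exposed to chemicals for 24 h; cell-surface thrombomodulin quantified by ELISA, with bidirectional fitting against DMSO baseline.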

[10] = read-out: Urokinase-type plasminogen activator receptor (uPAR), PLAUR (gene 5329); assay: BSK_4H_uPAR: BioMAP Diversity Plus: 4H Assay for Urokinase-type plasminogen activator receptor (uPAR) Biomarker Activity (AID 2283030); conditions: primary human endothelial cells (HUVEC); actives raise or lower the signal
In short: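 Endpoint derived via bidirectional curve fitting against DMSO baseline; readout was ELISA detection of uPAR on umbilical vein endothelial cells at 24 h post-treatment, with SRB-stained parallel cultures assessing cytotoxicity.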

Measured: AC50

Sequence of human Vitamin D Receptor (VDR), VDR (gene 7421) (P11473 whole entry, looked up): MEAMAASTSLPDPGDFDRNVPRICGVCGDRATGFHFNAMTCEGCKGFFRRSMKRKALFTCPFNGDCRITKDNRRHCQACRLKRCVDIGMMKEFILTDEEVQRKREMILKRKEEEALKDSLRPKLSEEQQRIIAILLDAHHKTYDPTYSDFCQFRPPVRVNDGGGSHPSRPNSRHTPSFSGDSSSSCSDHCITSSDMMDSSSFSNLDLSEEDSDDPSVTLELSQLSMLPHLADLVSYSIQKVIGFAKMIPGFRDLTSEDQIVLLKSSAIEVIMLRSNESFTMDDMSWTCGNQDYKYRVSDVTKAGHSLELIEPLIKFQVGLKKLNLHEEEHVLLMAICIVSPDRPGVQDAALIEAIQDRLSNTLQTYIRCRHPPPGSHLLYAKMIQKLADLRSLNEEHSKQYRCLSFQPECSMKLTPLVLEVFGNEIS

CC(C)c1ccc(CO)cc1
inactive: all assays above

CC(C)(C)CC(C)(C)c1ccc(O)cc1
inactive: [2] | [9]
active: [1] 12.4 µM | [3] 7.28 µM | [4] 33.7 µM | [5] 6.71 µM | [6] 11.4 µM | [7] 9.01 µM | [8] 13.3 µM | [10] 9.65 µM

CCN1CCC2(CC1)COc1cc3c(cc12)N(C(=O)c1ccc(-c2ccc(-c4nnc(C)o4)cc2C)cc1)CC3
active: [1] 32.3 µM | [3] 6.23 µM | [5] 6.51 µM | [6] 12 µM | [7] 23.1 µM | [8] 12.9 µM | [10] 18.7 µM
inactive: [2] | [4] | [9]

COP(=S)(OC)Oc1c(Cl)cc(C)cc1Cl
active: [3] 30.3 µM | [5] 37.5 µM | [6] 33.4 µM | [7] 20 µM
inactive: all other assays above

Cc1ccccc1N
not listed: [2] | [5]
inactive: all other assays above

CCc1ccccc1C
inactive: [2]

O=C(Cc1ccccc1)c1ccccc1
inactive: [2]

COC[C@H](C)N(C(=O)CCl)c1c(C)csc1C
not listed: [2] | [5]
inactive: all other assays above

O=C/C=C/c1ccccc1
inactive: [2]

CCOP(=S)(OCC)Oc1ccc(S(C)=O)cc1 (stereo not given)
not listed: [2]
inactive: all other assays above

O=[N+]([O-])c1ccc(O)c([N+](=O)[O-])c1
not listed: [2]
inactive: all other assays above

O=[N+]([O-])c1ccc2c3c(cccc13)CC2
active: [3] 20 µM
not listed: [5]
inactive: all other assays above

CC1(C)Cc2cccc(O)c2O1
not listed: [2] | [5]
inactive: all other assays above

COc1cc(OC)nc(NC(=O)NS(=O)(=O)c2ncccc2C(=O)N(C)C)n1
not listed: [2]
inactive: all other assays above

COP(=O)(OC)OC
inactive: [2]

COP(=S)(OC)Oc1cc(Cl)c(Cl)cc1Cl
active: [4] 20 µM | [6] 20 µM | [7] 20 µM
not listed: [2] | [5]
inactive: all other assays above

CC(C)(OO)c1ccccc1
not listed: [5]
inactive: all other assays above

Nc1cccc2ccccc12
not listed: [2]
inactive: all other assays above

CCCCC(CC)CO[N+](=O)[O-] (stereo not given)
inactive: [1] | [4] | [8] | [9]
active: [3] 34.9 µM | [6] 30.6 µM | [7] 36.1 µM | [10] 33 µM

COC(=O)c1sccc1S(=O)(=O)NC(=O)Nc1nc(C)nc(OC)n1
not listed: [2]
inactive: all other assays above

Nc1ncc([N+](=O)[O-])s1
not listed: [2]
inactive: all other assays above

CCC(=O)C(CC(C)N(C)C)(c1ccccc1)c1ccccc1 (stereo not given)
not listed: [2] | [5]
inactive: all other assays above

CCOP(=S)(OCC)SCCS(=O)(=O)CC
not listed: [5]
inactive: all other assays above

ClC(Cl)=C(Cl)C(Cl)=C(Cl)Cl
inactive: [9]
active: [1] 36.5 µM | [3] 34.4 µM | [4] 20 µM | [6] 33.6 µM | [7] 34.2 µM | [8] 31.2 µM | [10] 32.2 µM

O=C(O)C(Cl)(Cl)Cl
not listed: [5]
inactive: all other assays above

CCC[CH2][Sn]([CH2]CCC)([CH2]CCC)[O]C(=O)c1ccccc1
inactive: [2]

O=C1C(Cl)=C(Cl)C(=O)c2ccccc21
inactive: [2]

CCOP(=S)(OCC)SCSP(=S)(OCC)OCC
not listed: [2] | [5]
inactive: all other assays above

COc1cc2c(cc1OC)[C@@]13CCN4CC5=CCO[C@H]6CC(=O)N2[C@H]1[C@H]6[C@H]5C[C@H]43
inactive: [2]

CC(C)(C)c1cc(O)ccc1O
active: [1] 37 µM | [4] 8.5 µM | [6] 20 µM | [7] 28.1 µM | [9] 33.5 µM
inactive: [3] | [8] | [10]

Clc1ccc(C2(Cn3cncn3)CC(Br)CO2)c(Cl)c1 (stereo not given)
inactive: [2]

CCSC(C)CC1CC(=O)C(C(CC)=NOC/C=C/Cl)=C(O)C1 (stereo not given)
not listed: [2]
inactive: all other assays above

Oc1cccc2cccnc12
active: [4] 2.73 µM | [6] 5.54 µM | [8] 4.3 µM
not listed: [5]
inactive: all other assays above

ClCC(Cl)CCl
not listed: [5]
inactive: all other assays above

ClC1(Cl)C2(Cl)C3(Cl)C4(Cl)C(Cl)(Cl)C5(Cl)C3(Cl)C1(Cl)C5(Cl)C24Cl (stereo not given)
not listed: [5]
inactive: all other assays above

CC1CN1P(=O)(N1CC1C)N1CC1C (stereo not given)
inactive: [2]

ClCc1ccccn1
inactive: [2]

c1ccc(N=NNc2ccccc2)cc1
inactive: [2]

CC(=O)OC(c1ccccc1)C(Cl)(Cl)Cl (stereo not given)
not listed: [2] | [5]
inactive: all other assays above

Cn1sc(Cl)cc1=O
active: [6] 9.68 µM
not listed: [2]
inactive: all other assays above

C[C@@H]1C[C@@H]([C@H](O)CC2CC(=O)NC(=O)C2)C(=O)[C@@H](C)C1
inactive: [8] | [9]
active: [1] 20.1 µM | [3] 4.82 µM | [4] 2.51 µM | [6] 3.9 µM | [7] 7.08 µM | [10] 4.3 µM

CC(=O)[O][Hg][c]1ccccc1
active: [1] 2.73 µM | [3] 0.146 µM | [4] 2.93 µM | [5] 0.954 µM | [6] 1.29 µM | [7] 1.68 µM | [8] 1.88 µM | [9] 3.83 µM | [10] 1.74 µM

O=C(O)CCC(F)(C(F)(F)F)C(F)(F)F
not listed: [2] | [5]
inactive: all other assays above

Clc1nc(Cl)nc(Cl)n1
inactive: [2]

CC1(C)CCC(Cc2ccc(Cl)cc2)C1(O)Cn1cncn1 (stereo not given)
inactive: [2]

COc1ccccc1OC
inactive: [2]

ClCc1cccnc1
inactive: [2]

O=P(O)(O)CN(CP(=O)(O)O)CP(=O)(O)O
inactive: [2]

Fc1ccc(C2(Cn3cncn3)OC2c2ccccc2Cl)cc1 (stereo not given)
inactive: [2]

COc1cccc(C=O)c1
inactive: [2]

CCc1ccccc1N
inactive: [2]

CCOC(=O)Nc1cccc(OC(=O)Nc2ccccc2)c1
inactive: [2]

CCCCP(CCCC)CCCC
inactive: [2]

Cc1ccc(N)cc1Cl
inactive: [2]

CCC1(c2ccc(N)cc2)CCC(=O)NC1=O (stereo not given)
inactive: [2]

CCC(C)c1cccc(C(C)CC)c1O (stereo not given)
inactive: [2]

CC(=[OH+])/C=C(/C)[O-].CC(=[OH+])/C=C(/C)[O-].CC(=[OH+])/C=C(/C)[O-].[Al]
inactive: [2]

COc1ccc(OC)c(C=O)c1
inactive: [2]

CCCCOCCOC(C)=O
inactive: [2]

COc1ccc(C=O)cc1
inactive: [2]

N#CCc1ccc(Cl)cc1
inactive: [2]

O=C(CCl)CCl
inactive: [2]

C1CCC(NC2CCCCC2)CC1
inactive: [2]

CCC(=O)c1ccccc1
inactive: [2]

OCC(O)CCl (stereo not given)
inactive: [2]

C[C@@H](Oc1ccc(Cl)cc1Cl)C(=O)O
inactive: [2]

Nc1ccc(N=Nc2ccc(-c3ccc(N=Nc4c(S(=O)(=O)O)cc5cc(S(=O)(=O)O)c(N=Nc6ccccc6)c(O)c5c4N)cc3)cc2)c(N)c1
inactive: [2]

O=C(O)Cc1ccccc1
inactive: [2]

Nc1cccc(Cl)c1
inactive: [2]

COS(=O)(=O)c1ccc(C)cc1
inactive: [2]

CC(=O)c1cc(C(C)(C)C)cc2c1CCC2(C)C
inactive: [2]

CC(C)C1CCC(Cc2ccc(Cl)cc2)C1(O)Cn1cncn1 (stereo not given)
inactive: [2]

C=CC#N
inactive: [2]

C[C@H]1O[C@@H](O[C@H]2[C@@H](O)C[C@H](O[C@H]3[C@@H](O)C[C@H](O[C@H]4CC[C@@]5(C)[C@H](CC[C@@H]6[C@@H]5CC[C@]5(C)[C@@H](C7=CC(=O)OC7)CC[C@]65O)C4)O[C@@H]3C)O[C@@H]2C)C[C@H](O)[C@@H]1O
inactive: [2]

CC(C)c1cccc(C(C)C)c1O
inactive: [2]

CCCCCCCCSC(=O)Oc1cc(Cl)nnc1-c1ccccc1
inactive: [2]

CN(CCCC(=O)c1cccnc1)N=O
inactive: [2]

N#CN=C(N)N
inactive: [2]

CC(=O)C=C(C)C
inactive: [2]

CCOP(=O)(CN(CCO)CCO)OCC
inactive: [2]

c1cc[c]([Hg][c]2ccccc2)cc1
inactive: [2]

C=CC(=O)N(C)C
inactive: [2]
